# Data: PubChem BioAssay (NCATS)
# Inconclusive results are not listed. Unmarked numbers belong to inactive results. Active and inactive are the calls of the source. Calls follow the shape of the dose curve; as a rule, active = well fitted cell-killing curve with a large enough effect; inconclusive = small, poorly fitted or top-dose-only effect; inactive = flat fitted curve, though single readings scatter.
# Experiment: Cell Viability - N2a (AID 540); also: nearly all actives have a fitted effect of over 45% in size;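 as to activity change, negative = cytotoxicity: plate controls were DMSO alone for no effect and tamoxifen control for full effect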
# Settings: N2a mouse neuroblastoma cell viability; activity change, negative = cytotoxicity: at 92.2 µM (top of the series)
# Text: NIH Chemical Genomics Center [NCGC]
# NIH Molecular Libraries Screening Centers Network [MLSCN]
# National Institutes of Environmental Health Sciences [NIEHS]
# National Toxicology Program [NTP]
# We have developed a 1536-well cell-based assay for quantitative high throughput screening (qHTS) against a number of cell lines to determine in vitro cytotoxicity of small molecules. This particular assay uses the N2a cell line which is derived from mouse neuroblastoma.
# NCGC Assay Protocol Summary:
# The CellTiter-Glo luminescent cell viability assay (Promega) is a homogeneous method to measure the number of viable cells in culture. The end point readout of this assay is based on quantitation of intracellular ATP, an indicator of metabolic activity, using the luciferase reaction. Luciferase catalyzes the oxidation of beetle Luciferin to oxyluciferin and light in the presence of ATP. The luminescent signal is proportional to amount of ATP present.
# Using the CellTiter-Glo luminescent cell viability assay, the amount of cellular ATP was measured in the N2a cell line with complete culture medium following compound treatment for 40 hours. The assay was performed in opaque white Kalypsys 1536-well plates. In the screen, tamoxifen and doxorubicin were used as positive controls. Library compounds were measured for their ability to cause acute toxicity in the cell line, as reflected by a decrease in intracellular ATP levels, in a concentration-dependent manner. […] AC50 values were determined from concentration-response data modeled with the standard Hill equation.
# qHTS protocol for CellTiter Glo N2a cellular assay
# [Step] [Parameter] [Value] [Description]
# 1. Reagent; 5 uL; 1500 N2a cells/well
# 2. Time; 5 hr; 37 °C incubation
# 4. Controls; 23 nL; Tamoxifen 0.34 uM to 100 uM & Doxorubicin 0.02 nM to 100 uM
# 5. Time; 40 hr; 37 °C incubation
# 6. Reagent; 5 uL; CellTiter Glo reagent
# 7. Time; 20 min; Room Temperature
# 8. Detection; Luminescence; Viewlux plate reader
# Keywords: cell viability, cytotoxicity, N2a cell line, luminescence, NTPHTS, NTPHTS_NCGC, NIEHS, EPA, DSSTox, MLSMR, MLSCN, NIH Roadmap, qHTS, NCGC
# Potency is read from the fitted curve at half-maximal effect.
Structure (SMILES),Potency,"activity change, negative = cytotoxicity"
Oc1cc(Cl)cc(Cl)c1Cl,31.6 µM (active),–
CC(=O)CC(=O)Nc1ccccc1,–,-10.9%
c1c[nH]cn1,–,-11.6%
CC(C)(C)C(=O)C1C(=O)c2ccccc2C1=O,–,-83% (active)
Nc1ccc(-c2ccc(N)c(O)c2)cc1O,–,-122% (active)
O=C(Cl)c1ccc([N+](=O)[O-])cc1,–,7.26%
CCC(Cl)CC(Cl)C(Cl)C(Cl)C(Cl)C(C)Cl (stereo not given),–,-24.5%
CC/C=C/C/C=C/C/C=C/CCCCCCCC(=O)OCC,–,-12.6%
C[Si](C)(C)Cl,–,-6.55%
O=C1OC(=O)c2ccccc21,–,-28.6%
Cc1ccc(C(=O)O)cc1[N+](=O)[O-],–,4.91%
CCCCCCCCOc1ccc(C(=O)O)cc1,–,-7.43%
O=C(OCc1ccccc1)c1ccccc1O,–,-11.2%
c1ccc2ncccc2c1,–,-5.79%
CC(C)COC(=O)COc1cc(Cl)c(Cl)cc1Cl,–,8.53%
Clc1nc2ccccc2nc1Cl,–,-7.43%
C=C1CC[C@H](O)C/C1=C/C=C1\CCC[C@]2(C)[C@@H]([C@H](C)CCCC(C)C)CC[C@@H]12,31.6 µM (active),–
O=CC(=O)c1ccccc1,–,5.07%
CCN(CC)c1ccc2c(C)cc(=O)oc2c1,–,-15.7%
CC(=O)Nc1cccc(C)c1,–,-6.73%

Structure (SMILES),Potency,"activity change, negative = cytotoxicity"
C=CC1CO1 (stereo not given),–,2.77%
Oc1cc2c(cc1O)[C@H]1c3ccc(O)c(O)c3OC[C@@]1(O)C2,–,-91.8% (active)
O=[N+]([O-])c1ccccc1Nc1ccccc1,–,-9.33%
Cc1ccc(S(N)(=O)=O)cc1,–,-12.6%
CC(=O)OC(C(=O)c1ccccc1)c1ccccc1 (stereo not given),–,-7.31%
S=C(NC1CCCCC1)NC1CCCCC1,31.6 µM (active),–
Cc1cc(=O)oc2cc(O)cc(O)c12,–,-0.482%
C[C@@H]1CC2(OC(O)[C@]3(C)O[C@H]23)O[C@H]2C[C@@]3(C)[C@@H]4CC[C@H]5C(C)(C)C(O[C@@H]6OC[C@@H](O)[C@H](O)[C@H]6O)CC[C@@]56C[C@@]46CC[C@]3(C)[C@@H]12 (stereo not given in full),–,-12.9%
COc1cc(-c2ccc(N=C=O)c(OC)c2)ccc1N=C=O,–,4.66%
CC(=O)c1ccc(Cl)c(Cl)c1Cl,–,-12.1%
CC(=O)OC1CC(C)OC(C)O1 (stereo not given),–,7.5%
N=C1C=CC(=C(c2ccc(N)cc2)c2ccc(N)cc2)C=C1,3.98 µM (active),–
Nc1cc(C(=O)O)c(O)c(S(=O)(=O)O)c1,–,-4.5%
Cc1c(N)cccc1Cl,–,-8.37%
CN(C)c1ccc(Cc2ccc(N(C)C)cc2)cc1,–,-41%
CN(C)c1ccc(C(=N)c2ccc(N(C)C)cc2)cc1,31.6 µM (active),–
CCCCCCCC/C=C\CCCCCCCC(=O)N(CCO)CCO,–,-111% (active)
CCOc1ccc2nc(N)sc2c1,–,-2.03%
O=C(OCC1CO1)C1CCCCC1C(=O)OCC1CO1 (stereo not given),–,2.77%
O=c1[nH]ncc2ccccc12,–,-2.98%
